Reference: PubChem BioAssay (Tox21)
Records with an inconclusive call do not appear. Active and inactive are the calls of the source. Unless noted, calls come from the whole dose curve.

Tests used:
[1] = Nuclear factor erythroid 2-related factor 2/antioxidant responsive element (Nrf2/ARE) small molecule agonists: qHTS cell viability counter screen in human keratinocytes (AID 1919968; active = well fitted curve in the direction sought with a large enough effect in the repeat runs; an effect the other way counts as inactive or inconclusive; note: nearly all actives have a fitted effect of over 55% in size)
Method in brief: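 KeratinoSens HaCaT cells, 1,500/well, preincubated 5 h, then exposed to compounds in DMSO for 23 h at 37 C/5% CO2. Viability read as CellTiter-Fluor fluorescence after 1 h, in the same wells as the ARE-luciferase read.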

[2] = Nuclear factor erythroid 2-related factor 2/antioxidant responsive element (Nrf2/ARE) small molecule agonists: luciferase reporter gene qHTS assay in human keratinocytes (AID 1919969); note: nearly all actives have a fitted effect of over 35% in size
[3] = target: Gonadotropin-releasing hormone receptor (Homo sapiens) (UniProt P30968); test: Human gonadotropin-releasing hormone receptor (GnRHR) small molecule agonists, calcium flux assay in GnRHR-HEK293 cells (AID 1920063); note: nearly all actives have a fitted effect of over 35% in size
Gonadotropin-releasing hormone receptor (Homo sapiens), sequence (P30968 whole entry, looked up): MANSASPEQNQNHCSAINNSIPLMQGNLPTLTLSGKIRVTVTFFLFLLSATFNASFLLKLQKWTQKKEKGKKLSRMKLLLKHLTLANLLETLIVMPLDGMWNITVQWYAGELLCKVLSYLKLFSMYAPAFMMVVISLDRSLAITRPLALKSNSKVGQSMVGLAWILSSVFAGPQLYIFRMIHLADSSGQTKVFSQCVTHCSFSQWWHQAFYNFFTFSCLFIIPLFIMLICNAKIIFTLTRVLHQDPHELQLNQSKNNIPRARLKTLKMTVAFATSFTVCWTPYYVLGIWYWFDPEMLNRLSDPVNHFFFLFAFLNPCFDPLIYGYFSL
Method in brief: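 HEK293 cells stably expressing human GnRHR were dye-loaded for 1 h at 37 C. Compound was added in agonist mode and fluorescence (Ex/Em 480/540) recorded kinetically for 3 min. Fifteen concentrations, triplicates.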

[4] = target: KiSS-1 receptor (Homo sapiens) (UniProt Q969F8); test: Human kisspeptin (KISS1R) small molecule agonists, calcium flux assay in KISS1R-HEK293 cells (AID 1920064; active = well fitted curve in the direction sought with a large enough effect in the repeat runs; an effect the other way counts as inactive or inconclusive)
KiSS-1 receptor (Homo sapiens), sequence (Q969F8 whole entry, looked up): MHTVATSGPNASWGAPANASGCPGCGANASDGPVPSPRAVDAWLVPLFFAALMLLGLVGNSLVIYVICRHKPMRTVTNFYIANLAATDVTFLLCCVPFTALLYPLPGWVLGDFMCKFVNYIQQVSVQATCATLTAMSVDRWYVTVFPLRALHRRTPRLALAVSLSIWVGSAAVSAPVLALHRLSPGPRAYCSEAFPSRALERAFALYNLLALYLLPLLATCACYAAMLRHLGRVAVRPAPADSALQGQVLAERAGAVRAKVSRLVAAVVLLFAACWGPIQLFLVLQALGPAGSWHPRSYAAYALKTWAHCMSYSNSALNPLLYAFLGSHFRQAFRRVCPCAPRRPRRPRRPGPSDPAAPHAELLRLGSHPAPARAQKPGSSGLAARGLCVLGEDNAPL
Method in brief: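 HEK293 cells stably expressing human KISS1R were loaded with calcium dye for 1 h at 37 C, then given compound; fluorescence (Ex/Em 480/540) was read kinetically for 3 min. Fifteen concentrations, triplicate.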

[5] = G protein-coupled receptor (GPCR) small molecule agonists, calcium flux assay: HEK293 wild type cell line counter screen (AID 1920065)
Method in brief: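 Wild-type HEK293 cells plated 18 h, loaded with calcium dye 1 h at 37 C, then compounds added in agonist mode (ATP as positive control). Kinetic fluorescence Ex/Em 480/540 recorded 3 min at 1 sec intervals; 15 concentrations, triplicate.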

[6] = p53 small molecule agonists, cell-based qHTS assay with human liver microsomes: qHTS cell viability counter screen (AID 1963579); note: nearly all actives have a fitted effect of over 45% in size
Method in brief: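 Cytotoxicity counter screen: p53RE-bla, 4,000 cells/well; 5 h settle, 37 C/5% CO2; cpd + HLM 0.5 mg/mL + NADPH 0.5 mg/mL (final); 16 h, 37 C; CellTiter-Glo, 30 min RT, luminescence.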

[7] = p53 small molecule agonists, cell-based qHTS assay with rat liver microsomes: qHTS cell viability counter screen (AID 1963580); note: nearly all actives have a fitted effect of over 45% in size
Method in brief: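 p53RE-bla HCT-116 cells were exposed 16 h at 37 C to compounds with rat liver microsomes (0.5 mg/mL) and NADPH (0.5 mg/mL). Viability was measured in the same wells as ATP content by CellTiter-Glo luminescence.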

[8] = p53 small molecule agonists, cell-based qHTS assay: qHTS cell viability counter screen (AID 1963581); note: nearly all actives have a fitted effect of over 45% in size; note: potency is the fitted concentration of half-maximal effect
Method in brief: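 p53RE-bla HCT-116 cells, compounds added 5 h after plating and incubated 16 h at 37 C. Cytotoxicity measured in the same wells as intracellular ATP by CellTiter-Glo luminescence after 30 min at room temperature.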

[9] = target: 5-hydroxytryptamine receptor 2A (Homo sapiens) (UniProt P28223); test: 5-hydroxytryptamine receptor 2A (HTR2A) small molecule antagonists, cell-based qHTS assay (AID 1963586); note: nearly all actives have a fitted effect of over 45% in size; note: potency is the fitted concentration of half-maximal effect
5-hydroxytryptamine receptor 2A (Homo sapiens), sequence (P28223 whole entry, looked up): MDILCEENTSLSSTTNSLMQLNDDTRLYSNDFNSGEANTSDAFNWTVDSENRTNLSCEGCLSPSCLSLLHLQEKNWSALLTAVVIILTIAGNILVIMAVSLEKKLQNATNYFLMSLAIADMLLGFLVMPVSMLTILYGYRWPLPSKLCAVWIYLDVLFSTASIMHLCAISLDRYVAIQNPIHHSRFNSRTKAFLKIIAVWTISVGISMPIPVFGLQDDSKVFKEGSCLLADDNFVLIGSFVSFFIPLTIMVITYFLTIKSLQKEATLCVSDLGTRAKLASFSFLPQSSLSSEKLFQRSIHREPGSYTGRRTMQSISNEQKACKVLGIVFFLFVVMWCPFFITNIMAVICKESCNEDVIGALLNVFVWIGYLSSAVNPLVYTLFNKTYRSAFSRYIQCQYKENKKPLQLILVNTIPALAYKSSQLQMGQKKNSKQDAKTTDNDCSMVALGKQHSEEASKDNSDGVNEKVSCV
Method in brief: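 Antagonist-mode intracellular calcium assay: DOI (4 nM) added after 5 min compound pre-incubation at room temperature to dye-loaded HTR2A-CHO cells. Fluorescence followed for 3 min, sampled every second.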

[10] = target: 5-hydroxytryptamine receptor 2A (Homo sapiens) (UniProt P28223); test: 5-hydroxytryptamine receptor 2A (HTR2A) small molecule agonists, cell-based qHTS assay (AID 1963587); note: nearly all actives have a fitted effect of over 30% in size; note: potency is the fitted concentration of half-maximal effect
Method in brief: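 CHO cells stably expressing human HTR2A, plated 18 h, loaded with calcium dye 1 h at 37 C. Agonist mode: compounds added and intracellular calcium fluorescence recorded kinetically for 2 min at 1 sec intervals.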

[11] = target: Muscarinic acetylcholine receptor M1 (Homo sapiens) (UniProt P11229); test: Cholinergic receptor muscarinic 1 (CHRM1) small molecule antagonists, cell-based qHTS assay (AID 1963588); note: nearly all actives have a fitted effect of over 40% in size; note: potency is the fitted concentration of half-maximal effect
Muscarinic acetylcholine receptor M1 (Homo sapiens), sequence (P11229 whole entry, looked up): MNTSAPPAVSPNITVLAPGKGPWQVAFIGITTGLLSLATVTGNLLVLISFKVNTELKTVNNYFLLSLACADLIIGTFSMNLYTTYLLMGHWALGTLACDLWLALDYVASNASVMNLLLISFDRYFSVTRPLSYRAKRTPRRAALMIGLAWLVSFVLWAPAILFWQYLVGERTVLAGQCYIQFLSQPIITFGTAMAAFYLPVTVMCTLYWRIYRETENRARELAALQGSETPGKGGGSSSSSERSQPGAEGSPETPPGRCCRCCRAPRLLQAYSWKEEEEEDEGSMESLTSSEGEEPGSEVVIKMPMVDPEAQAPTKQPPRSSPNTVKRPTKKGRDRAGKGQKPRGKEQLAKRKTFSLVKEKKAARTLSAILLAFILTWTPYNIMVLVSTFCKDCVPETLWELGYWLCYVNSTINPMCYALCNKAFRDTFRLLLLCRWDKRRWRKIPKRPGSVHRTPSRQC
Method in brief: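 CHRM1-CHO calcium-flux assay, antagonist mode. Cells were seeded 18 h, dye-loaded 1 h at 37 C and given compound for 5 min at RT, then acetylcholine was added at 50nM. FDSS fluorescence was read 3 min; 15 concentrations, three runs.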

[12] = target: Muscarinic acetylcholine receptor M1 (Homo sapiens) (UniProt P11229); test: Cholinergic receptor muscarinic 1 (CHRM1) small molecule agonists, cell-based qHTS assay (AID 1963589); note: nearly all actives have a fitted effect of over 35% in size
Method in brief: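 CHO cells stably expressing human CHRM1 were loaded with calcium dye for 1 h at 37 C, then compound was added in agonist mode. Intracellular calcium fluorescence was followed kinetically at 1 s intervals. Fifteen concentrations were tested in three independent runs.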

[13] = cAMP Responsive Elements (CRE) small molecule agonists, cell-based qHTS assay (AID 1963590)
Method in brief: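 CRE-bla HEK 293T cells, 2,000/well in DMEM with 10% dialyzed FBS and 25 mM HEPES, pre-incubated 18 h at 37 C, then exposed to compound 3 h at 37 C. Beta-lactamase reporter read with LiveBLAzer B/G FRET substrate after 2 h at room temperature.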

[14] = cAMP Responsive Elements (CRE) small molecule antagonists, cell-based qHTS assay (AID 1963591; active = well fitted inhibition curve with a large enough effect in the signal ratio in the repeat runs, not every such curve was filed as active; the % refers to the signal ratio)
Method in brief: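 CRE-bla HEK293T cells plated 18 h, then given compound plus NKH477 at 0.25 uM final for 3 h at 37C. Beta-lactamase reporter read with LiveBLAzer B/G FRET substrate after 2 h at room temperature.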

[15] = target: Beta-2 adrenergic receptor (Homo sapiens) (UniProt P07550); test: Adrenergic beta2 receptor (ADRB2) small molecule antagonists, cell-based qHTS assay (AID 1963592); note: nearly all actives have a fitted effect of over 50% in size; note: potency is the fitted concentration of half-maximal effect
Beta-2 adrenergic receptor (Homo sapiens), sequence (P07550 whole entry, looked up): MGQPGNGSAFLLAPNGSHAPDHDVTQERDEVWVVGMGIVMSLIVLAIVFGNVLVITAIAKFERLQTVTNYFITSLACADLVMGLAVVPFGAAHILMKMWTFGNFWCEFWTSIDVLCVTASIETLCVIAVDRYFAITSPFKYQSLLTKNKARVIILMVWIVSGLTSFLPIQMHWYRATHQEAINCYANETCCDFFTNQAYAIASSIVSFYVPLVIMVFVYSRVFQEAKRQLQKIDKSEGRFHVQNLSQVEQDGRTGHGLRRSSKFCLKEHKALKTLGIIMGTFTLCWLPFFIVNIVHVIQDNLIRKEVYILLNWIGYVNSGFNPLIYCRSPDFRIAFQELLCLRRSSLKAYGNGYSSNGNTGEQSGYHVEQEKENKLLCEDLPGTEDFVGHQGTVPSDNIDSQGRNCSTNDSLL
Method in brief: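 Cells (CHO, stable ADRB2 overexpression) incubated 18-20hr at 37C; compounds added from DMSO; agonist mix (1nM isoproterenol, 100uM IBMX, 25uM Ro-20-1724) added; 0.5hr RT; d2-cAMP and anti-cAMP-cryptate added; 1hr RT; 665/615 nm read.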

[16] = target: D(2) dopamine receptor (Homo sapiens) (UniProt P14416); test: Dopamine D2 receptor (DRD2) small molecule agonists, cell-based qHTS assay (AID 1963594); note: nearly all actives have a fitted effect of over 35% in size
D(2) dopamine receptor (Homo sapiens), sequence (P14416 whole entry, looked up): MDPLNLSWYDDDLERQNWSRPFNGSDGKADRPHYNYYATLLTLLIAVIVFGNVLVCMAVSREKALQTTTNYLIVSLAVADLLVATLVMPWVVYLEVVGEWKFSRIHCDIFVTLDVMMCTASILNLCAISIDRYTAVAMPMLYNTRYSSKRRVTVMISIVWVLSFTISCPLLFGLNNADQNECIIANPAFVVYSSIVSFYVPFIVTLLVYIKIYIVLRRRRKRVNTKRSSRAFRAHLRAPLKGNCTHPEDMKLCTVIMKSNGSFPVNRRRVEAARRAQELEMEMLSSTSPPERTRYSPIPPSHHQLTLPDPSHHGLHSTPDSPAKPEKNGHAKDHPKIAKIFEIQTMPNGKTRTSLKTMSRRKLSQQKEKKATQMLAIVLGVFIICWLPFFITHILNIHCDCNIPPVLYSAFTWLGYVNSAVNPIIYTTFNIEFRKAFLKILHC
Method in brief: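 HEK293 cells stably expressing human DRD2, pre-treated with PDE inhibitor Ro20-1724 (0.1 mM final) and compound 10 min at room temperature, then stimulated with NKH477 (200nM […]) for 30 min. cAMP read by HTRF (665/620 nm).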

[17] = target: D(2) dopamine receptor (Homo sapiens) (UniProt P14416); test: Dopamine D2 receptor (DRD2) small molecule antagonists, cell-based qHTS assay (AID 1963595; active = well fitted inhibition curve with a large enough effect in the signal ratio in the repeat runs, with a control signal flat; the % refers to the signal ratio; note: potency is the fitted concentration of half-maximal effect)
Method in brief: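 Antagonism was scored as restored cAMP in HEK293-DRD2 cells. These cells were stimulated with 200 nM NKH477 and 12 nM quinpirole for 30 min at room temperature, in the presence of 0.1 mM Ro20-1724.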

Measured: Potency

Cc1ncc([N+](=O)[O-])n1CC(O)CCl (stereo not drawn)
inactive: all assays above

CC(C)(C)c1ccc(-c2ccc(C(C)(C)C)cc2)cc1
inactive: all assays above

CC(C)(N)C#N
inactive: all assays above

Cc1nc2ccc(CN(C)c3ccc(C(=O)N[C@@H](CCC(=O)O)C(=O)O)s3)cc2c(=O)[nH]1
inactive: all assays above

CC(=O)N[C@@H](CCC(=O)O)C(=O)O
not listed: [17]
inactive: all other assays above

CO[C@]12C[C@@H](COC(=O)c3cncc(Br)c3)CN(C)[C@@H]1Cc1cn(C)c3cccc2c13
active: [9] 0.0729 µM | [10] 0.0849 µM | [11] 8.18 µM | [15] 13.3 µM | [17] 26.6 µM
inactive: all other assays above

Cc1ncc(COP(=O)(O)O)c(C=O)c1O
not listed: [16]
inactive: all other assays above

O=[N+]([O-])c1cccc(Cl)c1Cl
inactive: all assays above

OCCN1CCOCC1
inactive: all assays above

O=C1OC(=O)c2c(Br)c(Br)c(Br)c(Br)c21
inactive: all assays above

COc1ccc(COC=O)cc1
inactive: all assays above

CCCNCCC
inactive: all assays above

O=C(O)c1ccc(O)c(O)c1
inactive: all assays above

O=C(Nc1ccccc1)OCC(CN1CCCCC1)OC(=O)Nc1ccccc1 (stereo not drawn)
active: [8] 12.6 µM
inactive: all other assays above

Cc1ccc(C#N)cc1
inactive: all assays above
